Data published in PubChem BioAssay (NCATS).
Activity calls are given as the source filed them. Unless noted, calls come from the whole dose curve.

biological target: Glucocorticoid receptor (Homo sapiens) (UniProt P04150); assay: GR-GFP Redistribution (AID 450;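 active = compounds whose dose series gives a full or clear partial fitted curve of increased nuclear translocation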); settings: U2OS GR-GFP nuclear translocation, laser cytometry, 2 h
Potency is the fitted concentration of half-maximal effect.

Glucocorticoid receptor (Homo sapiens), sequence (P04150 whole entry, looked up, the tested form may be a part): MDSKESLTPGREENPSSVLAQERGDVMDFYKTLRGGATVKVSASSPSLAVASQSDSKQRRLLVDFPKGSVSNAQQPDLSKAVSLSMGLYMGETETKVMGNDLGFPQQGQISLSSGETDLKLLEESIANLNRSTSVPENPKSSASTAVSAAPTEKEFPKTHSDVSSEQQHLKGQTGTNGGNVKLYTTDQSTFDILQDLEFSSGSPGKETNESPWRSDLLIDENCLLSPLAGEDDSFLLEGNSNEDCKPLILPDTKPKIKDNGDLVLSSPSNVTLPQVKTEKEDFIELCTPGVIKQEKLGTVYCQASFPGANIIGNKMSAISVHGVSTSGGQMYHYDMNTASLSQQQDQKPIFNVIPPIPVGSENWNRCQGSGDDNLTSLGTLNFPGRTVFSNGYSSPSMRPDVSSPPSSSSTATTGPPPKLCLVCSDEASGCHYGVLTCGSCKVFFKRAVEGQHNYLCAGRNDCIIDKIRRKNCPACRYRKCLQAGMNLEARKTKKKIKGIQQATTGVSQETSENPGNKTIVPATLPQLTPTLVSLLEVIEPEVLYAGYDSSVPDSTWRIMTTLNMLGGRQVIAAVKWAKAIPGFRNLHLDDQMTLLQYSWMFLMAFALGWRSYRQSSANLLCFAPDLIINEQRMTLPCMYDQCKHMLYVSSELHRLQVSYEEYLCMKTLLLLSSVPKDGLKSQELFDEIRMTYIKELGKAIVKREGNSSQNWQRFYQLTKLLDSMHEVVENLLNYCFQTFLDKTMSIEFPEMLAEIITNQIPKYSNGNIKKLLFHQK

Potency, inactive:
CN(C)C(=O)c1ccc(-c2nc(NCc3cccnc3)c3ccccc3n2)cc1 > 46 µM, Cc1cccc(CNc2cc(-c3cccc(NS(C)(=O)=O)c3)ncn2)c1 > 46 µM, Cc1noc(C)c1-c1nccc(N2CCNCC2)n1 > 46 µM, c1ccc(Nc2ncnc3ccc(-c4cccnc4)cc23)cc1 > 46 µM, c1ccc2c(N3CCNCC3)nc(-c3ccoc3)nc2c1 > 46 µM, N#Cc1ccccc1-c1ccc2ncnc(NCc3cccs3)c2c1 > 46 µM, CN(C)C(=O)c1ccc(-c2ccc3ncnc(NCc4cccnc4)c3c2)cc1 > 46 µM, CN(C)Cc1ccccc1-c1cncnc1NCc1ccccc1 > 46 µM, COc1ccccc1CNc1ncncc1-c1ccc(N(C)C)cc1 > 46 µM, CN(C)Cc1ccccc1-c1ccc2ncnc(NC3CC3)c2c1 > 46 µM, Cc1ccccc1-c1cncnc1N1CCNCC1 > 46 µM, COc1ccc(Oc2ncc3nc(CCc4ccccc4)c(=O)n(C)c3n2)cc1 > 9.22 µM, COc1cccc(-c2nc(N3CCNCC3)c3ccccc3n2)c1 > 46 µM, O=c1c(-c2cc(F)cc(F)c2)nc2cnc(Oc3ccccc3)nc2n1C[C@H]1CCCO1 > 9.22 µM, COCCn1c(=O)c(-c2ccc(F)cc2)nc2cnc(Oc3ccc(OC)cc3)nc21 > 9.22 µM, CN1CCN(c2ccnc(-c3ccccc3C(F)(F)F)n2)CC1 > 46 µM, Cc1cccc(CNc2ccnc(-c3cccc(NS(C)(=O)=O)c3)n2)c1 > 46 µM, CN1CCN(c2nc(-c3cccc(NS(C)(=O)=O)c3)nc3ccccc23)CC1 > 46 µM, CN(C)Cc1ccccc1-c1ccc2ncnc(NCc3cccs3)c2c1 > 46 µM, O=c1c(CCc2ccccc2)nc2cnc(N3CCOCC3)nc2n1C[C@H]1CCCO1 > 9.22 µM

biological target: Glucocorticoid receptor (Homo sapiens) (UniProt P04150); assay: GR-EFC Redistribution (AID 451); settings: CHO-K1 GR-EFC translocation, beta-gal luminescence, 2 h
Outline: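 CHO-K1 cells stably expressing nuclear-localized β-gal enzyme acceptor and GR fused C-terminally to the enzyme donor fragment; ligand-driven nuclear translocation restores β-gal by complementation. Compounds titrated up to 46 uM final, 2 h at 37 °C; luminescence read.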

Potency, inactive:
CN(C)C(=O)c1ccc(-c2nc(NCc3cccnc3)c3ccccc3n2)cc1 > 46 µM, N#Cc1cccc(NC(=O)N2CC3(CCN(C(=O)c4cccc(F)c4)CC3)C2)c1 > 46 µM, CC(C)NC(=O)N1CCC2(CC1)CCN(C(=O)c1cnccn1)CC2 > 46 µM, Cc1cccc(CNc2cc(-c3cccc(NS(C)(=O)=O)c3)ncn2)c1 > 46 µM, COc1ccc(C(=O)N2CCC3(CC2)CN(c2ccccn2)C3)cc1 > 46 µM, Cc1noc(C)c1-c1nccc(N2CCNCC2)n1 > 46 µM, c1ccc(Nc2ncnc3ccc(-c4cccnc4)cc23)cc1 > 46 µM, CS(=O)(=O)N1CCC[C@@]2(CCN(c3ccncc3)C2)C1 > 46 µM, O=C(c1ccncc1)N1CCC[C@@]2(CCN(c3cccc(-c4ccccc4)c3)C2)C1 > 46 µM, c1ccc2c(N3CCNCC3)nc(-c3ccoc3)nc2c1 > 46 µM, O=C(c1csnn1)N1CCC2(CCCN(c3ccncc3)C2)CC1 > 46 µM, N#Cc1ccc(CN2CCCC3(CCN(C(=O)c4cc(C(F)(F)F)cc(C(F)(F)F)c4)CC3)C2)cc1 > 46 µM, N#Cc1ccccc1-c1ccc2ncnc(NCc3cccs3)c2c1 > 46 µM, CN(C)C(=O)c1ccc(-c2ccc3ncnc(NCc4cccnc4)c3c2)cc1 > 46 µM, CN(C)Cc1ccccc1-c1cncnc1NCc1ccccc1 > 46 µM, O=C(c1cnccn1)N1CCC2(CCN(Cc3ccncc3)CC2)CC1 > 46 µM, O=C(Nc1cccc(F)c1)N1CCC2(CC1)CCN(C(=O)c1cc(C(F)(F)F)cc(C(F)(F)F)c1)CC2 > 46 µM, N#Cc1ccc(CN2CCCC3(CCNCC3)C2)cc1 > 46 µM, O=C(Nc1ccccc1)N1CCCC2(CCNCC2)C1 > 46 µM, COc1ccccc1CNc1ncncc1-c1ccc(N(C)C)cc1 > 46 µM, O=S(=O)(c1ccccc1)N1CCC2(CCN(c3ccncc3)CC2)CC1 > 46 µM, CN(C)Cc1ccccc1-c1ccc2ncnc(NC3CC3)c2c1 > 46 µM
